Experimental data reported in PubChem BioAssay (EPA / NIEHS).
Calls of active or inactive are those of the source. How the source made its calls: active means hit-call score of the fitted dose curve at least 0.9, where 1 is the maximum; inactive means score below 0.9.

Biological target: CCAAT/enhancer-binding protein beta (Homo sapiens) (UniProt P17676)
Assay: ATG_C_EBP_CIS: Attagene CIS-FACTORIAL HepG2 Assay for human CCAAT/Enhancer Binding Protein (C/EBP) beta (AID 2282927)
Conditions: HepG2 Attagene cis-factorial transcription factor reporter; actives raise or lower the signal
Method: ATG_CIS is a cell-based, multiplexed-readout assay that uses HepG2, a human liver cell line, with measurements taken at 24 hours after chemical dosing in a 24-well plate.ATG_C_EBP_CIS is one of 52 assay component(s) measured or calculated from the ATG_CIS assay. It is designed to make measurements of mRNA induction, a form of inducible reporter, as detected with fluorescence intensity signals by Reverse transcription polymerase chain reaction (RT-PCR) and Capillary electrophoresis technology.Data from the assay component ATG_C_EBP_CIS was analyzed into 1 assay endpoint. This assay endpoint, ATG_C_EBP_CIS, was analyzed with bidirectional fitting relative to DMSO as the negative control and baseline of activity. Using a type of inducible reporter, measures of mRNA for gain or loss-of-signal activity can be used to understand the reporter gene at the transcription factor-level as they relate to the gene CEBPB. Furthermore, this assay endpoint can be referred to as a primary readout, because this assay has produced multiple assay endpoints where this one serves a reporter gene function. To generalize the intended target to other relatable targets, this assay endpoint is annotated to the dna binding intended target family, where the subfamily is basic leucine zipper.
Human liver HepG2 cells are transiently transfected with multiple reporter transcription units (MRTUs) in 6-well plates using FuGene 6 reagent (Roche; 3 ml FuGene/1 mg DNA). The MRTU constructs are regulated by a cis-regulating element (promoter). […] A major difference between the CIS and TRANS system is that in CIS activities of endogenous TFs are measured, whereas the TRANS assay evaluates changes in activities of exogenous, chimeric NR-Gal4 proteins. […] At the end of 24 hour incubation, total RNA was isolated using TriZol reagent (Invitrogen). The isolated RNA is then reverse-transcribed using oligo(dT) primer and Mo-MLV reverse transcriptase (Invitrogen) with DNAse I (Ambion) treatment for 30 min. The one-tenth of the produced cDNA was amplified by PCR using Taq DNA polymerase (Invitrogen) and two reporter sequence-specific primers. The PCR products were fluorescently labeled by primer extension with 6-arboxyfluorescein (6-FAM) 5'-labeled reporter sequence-specific primer (2 min at 95 C, 20 s at 68 C and 10 min at 72 C) and these products were digested with 5U of HpaI (New England Biolabs) for 2h at 37 C. The fragments were purified using Qiaquick PCR columns (Qiagen), analyzed on an ABI 3130xL genetic analyzer (Applied Biosystems) with peak positions identified by using a set of X-rhodamine (ROX)-labeled MapMarker1000 molecular weight standards (BioVentures). The raw capillary electrophoresis data was processed using Attagraph software (Attagene).

Sequence of CCAAT/enhancer-binding protein beta (Homo sapiens) (P17676 whole entry, looked up): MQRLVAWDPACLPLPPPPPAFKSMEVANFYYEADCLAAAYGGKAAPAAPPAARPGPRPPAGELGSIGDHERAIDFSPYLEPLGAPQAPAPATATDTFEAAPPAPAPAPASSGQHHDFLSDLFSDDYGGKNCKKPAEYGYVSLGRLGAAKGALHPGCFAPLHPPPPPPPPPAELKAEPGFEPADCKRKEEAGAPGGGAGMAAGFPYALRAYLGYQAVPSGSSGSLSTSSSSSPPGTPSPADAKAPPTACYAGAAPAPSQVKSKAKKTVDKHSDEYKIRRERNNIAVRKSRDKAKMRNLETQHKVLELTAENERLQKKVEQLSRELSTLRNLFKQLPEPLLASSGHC

Row | SMILES | outcome
1 | CC(=O)OC(C)(C)C1CC=C(C)CC1 (stereo not given) | inactive
2 | CC(C)(C)c1cc(CCC(=O)OCCSCCOC(=O)CCc2cc(C(C)(C)C)c(O)c(C(C)(C)C)c2)cc(C(C)(C)C)c1O | inactive
3 | N=C1N=C(N)c2ccccc21 | inactive
4 | C=C1CC[C@H]2O[C@]2(C)CC[C@@H]2[C@@H]1CC2(C)C | inactive
5 | c1ccc(Cc2ccccc2)cc1 | inactive
6 | CCCCCCCOC(C)=O | inactive
7 | CCCCCCCCCCCCOC(C)=O | inactive
8 | CCCc1ccc(O)cc1 | inactive
9 | CCCCC/C=C\C=C\C(=O)OCC | inactive
10 | Cc1ccc(C(C)(C)O)cc1 | inactive
11 | CCCCCCCCCCCCOCCOS(=O)(=O)O | inactive
12 | CC1=CC[C@@H](C(C)(C)O)CC1 | inactive
13 | CCCCCCCCCCO[C@@H]1O[C@H](CO)[C@@H](O)[C@H](O)[C@H]1O | inactive
14 | CC(=O)N(C)C | inactive
15 | COC(=O)c1ccc(C(=O)OC)cc1 | inactive
16 | CC(C)Cc1ccc(C(C)C(=O)O)cc1 (stereo not given) | inactive
17 | CC(=O)C1C(=O)C=C(C)OC1=O (stereo not given) | inactive
18 | C=C1CC/C=C(\C)CC[C@@H]2[C@@H]1CC2(C)C | inactive
19 | COc1ccc2[nH]cc(CCNC(C)=O)c2c1 | inactive
20 | CC1=CCC(C(C)(C)O)CC1 (stereo not given) | inactive

Row | SMILES | outcome
21 | S=c1[nH][nH]c(=S)s1 | inactive
22 | CCCC1CCC(=O)CC1 | inactive
23 | C=CCOC(=O)/C=C\C(=O)OCC=C | inactive
24 | CC1(C)CC(N)CC(C)(CN)C1 (stereo not given) | inactive
25 | CC(=O)c1ccc(O)cc1 | inactive
26 | O=C(O)c1cc2ccccc2cc1O | inactive
27 | CCCCCCCCCOS(=O)(=O)O | inactive
28 | CC(=O)CCC(=O)O | inactive
29 | CC/C(=C(\c1ccccc1)c1ccc(OCCN(C)C)cc1)c1ccccc1 | inactive
30 | CCCO | inactive
31 | COc1ccc(C(C)=O)cc1 | inactive
32 | CC(=O)CC(C)(C)C1CCCCC1 | inactive
33 | CNC(=C[N+](=O)[O-])NCCSCc1ccc(CN(C)C)o1 | inactive
34 | CCOC(=O)C(=O)OCC | inactive
35 | COC(=O)c1cccc(C(=O)OC)c1 | inactive
36 | C[C@]12CC[C@@H]3c4ccc(O)cc4CC[C@H]3[C@@H]1CC[C@@H]2O | inactive
37 | CC(C)(O)CCc1ccccc1 | inactive
38 | CC(C)(CO)CO | inactive
39 | CCCCOCCOCCO | inactive
40 | c1ccc(OCCOc2ccccc2)cc1 | inactive
